Source: PubChem (National Center for Advancing Translational Sciences (NCATS))
D1 agonist: activates the human D1 dopamine receptor | HEK293 T-REx D1 cells, calcium flux, agonist mode | 360,000 compounds, 1% hits | P21728 | activation, % at 2 µM | AID 504660; in the data active means activation above about 30%
Target sequence (P21728 whole entry, looked up): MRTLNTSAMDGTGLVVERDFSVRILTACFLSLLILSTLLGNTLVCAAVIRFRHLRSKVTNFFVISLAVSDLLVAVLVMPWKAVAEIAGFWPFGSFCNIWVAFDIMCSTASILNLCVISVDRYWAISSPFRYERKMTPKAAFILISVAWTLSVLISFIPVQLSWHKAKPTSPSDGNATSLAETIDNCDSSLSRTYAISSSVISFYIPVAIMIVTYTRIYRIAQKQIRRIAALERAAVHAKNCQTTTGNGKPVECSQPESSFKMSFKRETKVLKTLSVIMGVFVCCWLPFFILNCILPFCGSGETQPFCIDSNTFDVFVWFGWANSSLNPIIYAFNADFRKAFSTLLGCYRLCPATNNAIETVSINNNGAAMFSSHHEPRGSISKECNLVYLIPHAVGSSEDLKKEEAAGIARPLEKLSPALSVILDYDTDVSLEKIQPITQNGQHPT
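Inducible HEK293 T-REx D1 cells, force-coupled to calcium signalling, were plated at 4000 cells/well with tetracycline and held overnight at 30 C. After no-wash calcium dye loading, compound-evoked calcium rise over 180 s flagged agonists.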
D3 ag: D3 dopamine receptor (human) agonism; D3R DiscoveRx beta-arrestin cells, luminescence, 90 min; max activation, %; 410,000 compounds, 0.58% hits; AID 652048; P35462; in the data active means max activation above about 30%
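Cells at 1500/well, incubated overnight, then treated with pinned compounds (dopamine as control) for 90 min at 37 degrees C. DiscoveRx reagent added for 30 - 60 minutes at room temperature; luminescence read.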
D1 antagonist: human D1 dopamine receptor antagonism; 360,000 compounds, 3.2% hits; AID 504652; HEK293 TREx D1 cells, calcium flux, dopamine EC80; active compounds read low; activity change, negative = inhibition, % at 10 µM; in the data active means activity change below about -30%
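Kinetic fluorescence of a calcium dye serves as the read-out. D1-expressing Hek293 Trex cells, induced overnight at 30 C, are exposed to compound for 180 s before an EC80 dopamine addition, then read 180 s further.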
D3 antag: antagonists of human D3 dopamine receptor. P35462. D3R cells, DiscoveRx beta-arrestin luminescence, antagonist mode; active compounds read low. max response, negative = inhibition, %. 360,000 compounds, 2.5% hits. AID 652054; in the data active means max response below about -50%; inconclusive means no clear call, values can overlap the other calls
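Cells expressing the human receptor were seeded at 1500 cells/well, incubated overnight at 37 degrees C in 5% CO2, then exposed to library compounds with dopamine controls for 90 minutes at 37 degrees C before luminescent detection.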
D1 PAM: potentiators of human D1 dopamine receptor | P21728 | HEK293 TREx D1 cells, calcium flux, dopamine EC20 potentiation | potentiation, % at 10 µM | 360,000 compounds, 0.036% hits | AID 504651; in the data active means potentiation above about 30%
Each line names hits and unclear results; the compound was inactive in the other large screens. Compounds with a hit are over-represented: about 6% of the library has one in this group of screens.

Cc1cc(C)cc(N2CCCn3c2nc2c3c(=O)n(CC(=O)OCc3ccccc3)c(=O)n2C)c1	none
O=C(NC1CCCC1)C(c1ccncc1)N(C(=O)Cc1cccs1)c1cccc(F)c1 (centres undefined)	D1 antagonist -32
CC(C)C1N=C2c3ccccc3N=C(SCC(=O)NCc3ccccc3Cl)N2C1=O (centres undefined)	none (no result: D3 antag)
Cc1cc2c(s1)c1cnn(Cc3ccc(C#N)cc3)c(=O)c1n2C	none (no result: D3 ag, D3 antag)
CC(=O)OC1CCC2(C)C(CCC3C4CC=C(C(C)=O)C4(C)OC(=O)CC32)C1 (centres undefined)	D3 antag -94 (no result: D1 agonist, D1 antagonist, D1 PAM)
CC1(Oc2cccc(F)c2)CCN(Cc2csc3ccccc23)C1 (centres undefined)	D3 antag -106.0 (no result: D1 agonist, D1 antagonist, D1 PAM)
O=[N+]([O-])/C(C(Cl)=C(Cl)Cl)=C1\Nc2ccccc2O1	none
CN(C)c1ccc(-c2nc(-c3ccccn3)no2)cc1[N+](=O)[O-]	D1 antagonist -39 (no result: D3 antag)
COc1ccc(-n2ncc(C(=O)Nc3ccc4c(c3)OCO4)c2C2CCN(C(=O)OC(C)(C)C)CC2)cc1	none (no result: D3 antag)
COc1ccc(C(=O)Oc2c(CN3CCOCC3)cc(Cl)c3cccnc23)cc1OC	none (no result: D1 agonist, D1 antagonist, D1 PAM)
COc1cc(C)ccc1OCCOCCOc1ccccc1[N+](=O)[O-]	none
CCCCc1c(C)[nH]c2nc3ccccc3n2c1=O	none
Cc1cc([N+](=O)[O-])cc2ncccc12	D3 antag -75 (no result: D1 antagonist)
CCc1ccc(C(=O)c2cn(CC(=O)Nc3cc(C)ccc3C)c3nc(C)ccc3c2=O)cc1	none (no result: D3 antag)
CC(O)(c1cccc(F)c1)c1nc(-c2cc(F)cc(F)c2)cs1 (centres undefined)	none (no result: D1 agonist, D1 antagonist, D1 PAM)
CC(=O)Oc1ccc2c(c1)O/C(=C\c1ccncc1)C2=O	D1 agonist 65
COc1ccc(/C(N)=N/OC(=O)CCc2ccccc2)cc1	none
CC1CCOC2(O1)C(=O)N(CN1CCN(c3ccccc3F)CC1)c1ccccc12 (centres undefined)	D3 antag -54 (no result: D1 agonist, D1 antagonist, D1 PAM)
Cc1cccc(CCNC(=O)c2cc3c(=O)n(C)c4ccccc4c3n2C)c1	none (no result: D3 antag)
N=c1n(CCN2CCCCC2)c2ccccc2n1CC(O)COc1ccccc1 (centres undefined)	none
Cc1cccc(NC(=S)NNC(=O)c2ccccc2OC(F)F)c1	D1 antagonist -40, D3 antag inconclusive
Cc1cccc(OCC(=O)N/N=C/c2cccn2C)c1	none
O/N=C/c1cc2ccccc2n1Cc1ccccc1F	D3 antag -53
COc1cccc(CNc2nc(NC(C)C)nc3ccsc23)c1	none (no result: D1 agonist, D1 antagonist, D1 PAM)
CC1(OC(=O)C2CCCC2)C(=O)C=C2C=C(c3ccsc3)N(C3CC3)C=C2C1=O (centres undefined)	D3 antag -64
Nc1c(C(=O)NCc2ccc3c(c2)OCO3)nnn1Cc1ccc(Br)cc1	D1 agonist 31
CCOC(=O)C(=CNc1cc(C)nn1-c1ccccc1)C(=O)OCC	D3 ag 98
Cc1cc(C(=O)CSc2nnc(-c3cccs3)o2)c(C)n1-c1ccccc1	D1 antagonist -55
CC1CN(C(=O)COc2ccc3ccccc3c2Br)CC(C)O1 (centres undefined)	D3 antag inconclusive
O=C1OC(c2ccccc2)=C/C1=C/N1CCOCC1	D3 antag -54.7
CCCCOc1ccccc1C(=O)N(Cc1cccc(F)c1)C1CCS(=O)(=O)C1 (centres undefined)	none (no result: D3 antag)
CCN(c1cccc(C)c1)S(=O)(=O)c1ccc(-c2cc(C)no2)s1	none
CCc1sc(C(=O)N2CCCN(C)CC2)cc1Br	none
Cc1ccc(C2C3=C(NCCN=C3c3ccccc3)C(=O)N2c2ccccc2)cc1 (centres undefined)	none
O=C(O)CCN(CCC(=O)O)c1ccccc1	D1 antagonist -92.7
COC(=O)[C@H](C)N(Cc1ccc(Cl)c(Cl)c1)S(=O)(=O)CCN1CCN(c2ccccc2)CC1	D3 antag -71 (no result: D1 agonist, D1 antagonist, D1 PAM)
CCOc1cccc2cc(-c3nc4sc5c(c4c(=O)[nH]3)CCC(C)C5)c(=O)oc12 (centres undefined)	none (no result: D3 antag)
O=c1cc[nH]c2c1ccc1cccnc12	none
Cc1ccc(C)c(NC(=O)C(=O)NCCc2c[nH]c3ccccc23)c1	none
COC(=O)c1ccccc1-c1cn(C)c2ccccc2c1=O	none
CCc1ccc(NC(=O)CCNS(=O)(=O)c2cccc3nonc23)cc1	D3 antag -63
Cc1ccccc1Nc1nc2ccccc2s1	D1 agonist 37
Cc1cc(Cl)c(S(=O)(=O)N/N=C/c2ccc3c(c2)OCO3)c(Cl)c1	D3 antag inconclusive
O=C1c2cccnc2Nc2ccccc2N1CCCF	D1 antagonist -32.8
c1ccc(Cc2noc(CN3CCN(C4CCc5ccccc5C4)CC3)n2)cc1 (centres undefined)	D1 agonist 31.8
CCOC(=O)N1CCC(Nc2c(NCCN3CCN(Cc4ccccc4)CC3)c(=O)c2=O)CC1	none
CCOc1ccc(CNC(=O)c2cc3ccccn3n2)cc1OC	none (no result: D3 antag)
CCc1ccc(NC(=O)C2=CC=CN3CCS(=O)(=O)N=C23)cc1	none
CCOC(=O)c1ccc(NC(=S)N(CCN2CCCCCC2)Cc2cccs2)cc1	D3 antag -75
CCCc1cc(C(=O)Nc2ccc(C(=O)c3ccc(C)cc3)cc2)n(C)n1	D1 antagonist -35
O=C(CNC1CCCCC1)Nc1ccc(S(=O)(=O)N2CCCCC2)cc1	D1 agonist 153, D1 PAM 43
O=C(NC1CCCC1)c1nc(-c2c(F)cccc2F)oc1-c1ccccc1	none (no result: D1 agonist, D1 antagonist, D1 PAM)
COc1cc(OC)c(NC(=O)c2noc3c2CSc2ccccc2-3)cc1Cl	D3 ag 34 (no result: D3 antag)
CCC(NC(=S)NCc1ccc(F)cc1)c1ccc(C(C)C)cc1 (centres undefined)	none
N#C/C(=C\c1ccccn1)c1nc2ccccc2s1	D1 agonist 148.4
Fc1ccccc1N1CCN(CCCNc2ccc3nncn3n2)CC1	D3 ag 46, D3 antag -61 (no result: D1 PAM)
Cc1ccc(C(OC(=O)c2ccco2)C(=O)NC(C)(C)C)cc1 (centres undefined)	D1 antagonist -44
COc1ccc(N2CCN(c3cc(C)c4ccc(C)cc4n3)CC2)cc1	none
O=C(CC1C(=O)N(c2ccccc2)C(=O)N1Cc1ccco1)Nc1ccccc1 (centres undefined)	D1 antagonist -44
CCOC(=O)C1=C(CSc2nc(C)ccc2C#N)OC(N)=C(C#N)C1c1cccc(OC)c1OC (centres undefined)	D1 antagonist -70
